This passage reports log2 fold change results from the supplement of paper PMC10849652.

Common to all, as to test: log2 fold change, soluble protein after heating vs DMSO (PISA); higher = thermal stabilisation; K562 lysate, 10 uM; active = over 0.2 and 3.5 SD of the protein, either way, in both replicates (recomputed)
Compound in assay [1]: NCC(=O)Nc1ccc(-n2nc(C(F)(F)F)cc2-c2ccc3c(ccc4ccccc43)c2)cc1
A digest of the protocol: (§1)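 To prepare the extract, K562 pellets were dounce-homogenised in PBS pH 7.4 with 1 mM MgCl2, giving crude material at 1 mg/mL protein. This was treated with 10 μM compound for 30 min, then heated in aliquots for 3 min over 48°C-58°C before pooling and addition of NP-40 to 0.5% at 4°C. Centrifugation at 21,000xg for 90 min left soluble protein in the supernatant, which TMTpro 16plex LC-MS/MS quantified with equalised channel sums. Results are log-two fold changes in thermal stability compared with solvent controls, from duplicates.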

Compound in the next assay: O=C(CCCCCCC(=O)Nc1ccccc1)NO [vorinostat]
A digest of the protocol:
as §1

Compound in a further assay: O=C(O)c1ccc2c(c1)nc(Nc1cccc(Cl)c1)c1ccncc12 [silmitasertib]
A digest of the protocol: as §1

Compound in assay [2]: O=C1NC(=O)C(c2cnc3ccccn23)=C1c1cn2c3c(cc(F)cc13)CN(C(=O)N1CCCCC1)CC2
A digest of the protocol:
as §1

Compound in the next assay: c1cn2cc(-c3ccc4cn[nH]c4c3)nc(Nc3ccc(N4CCOCC4)cc3)c2n1 [entospletinib]
A digest of the protocol:
as §1

About 8,800 targets were measured; listed, in parts, are those with a hit and a random draw of the rest. About 0.5% of all pairs of compound and target were hits. A number with no mark means an inactive call.

Sequence of UniProt Q96G25 (Q96G25 whole entry, looked up): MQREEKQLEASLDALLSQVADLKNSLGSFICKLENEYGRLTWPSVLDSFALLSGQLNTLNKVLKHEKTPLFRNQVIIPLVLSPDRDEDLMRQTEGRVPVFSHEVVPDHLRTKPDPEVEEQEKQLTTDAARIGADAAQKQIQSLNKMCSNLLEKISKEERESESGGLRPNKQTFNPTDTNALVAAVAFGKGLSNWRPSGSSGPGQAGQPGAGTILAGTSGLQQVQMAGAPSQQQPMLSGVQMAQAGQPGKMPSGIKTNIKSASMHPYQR
Sequence of UniProt O95777 (O95777 whole entry, looked up): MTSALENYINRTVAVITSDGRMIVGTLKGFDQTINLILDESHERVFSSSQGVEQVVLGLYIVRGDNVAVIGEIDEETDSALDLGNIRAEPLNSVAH
Sequence of UniProt P07948 (P07948 whole entry, looked up): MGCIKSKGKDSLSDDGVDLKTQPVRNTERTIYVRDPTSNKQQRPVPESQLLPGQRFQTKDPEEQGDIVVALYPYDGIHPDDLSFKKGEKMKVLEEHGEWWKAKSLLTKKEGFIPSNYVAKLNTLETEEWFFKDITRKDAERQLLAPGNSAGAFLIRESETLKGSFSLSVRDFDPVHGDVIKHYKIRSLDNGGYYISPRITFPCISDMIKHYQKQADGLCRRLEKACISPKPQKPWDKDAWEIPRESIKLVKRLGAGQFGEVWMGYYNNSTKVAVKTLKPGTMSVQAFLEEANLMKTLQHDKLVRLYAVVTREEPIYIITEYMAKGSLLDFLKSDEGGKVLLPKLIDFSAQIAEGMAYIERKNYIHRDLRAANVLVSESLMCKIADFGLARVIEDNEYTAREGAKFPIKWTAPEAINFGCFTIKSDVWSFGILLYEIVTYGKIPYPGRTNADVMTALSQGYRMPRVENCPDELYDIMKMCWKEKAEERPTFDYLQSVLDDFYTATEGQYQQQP
Sequence of UniProt Q8IYU8 (Q8IYU8 whole entry, looked up): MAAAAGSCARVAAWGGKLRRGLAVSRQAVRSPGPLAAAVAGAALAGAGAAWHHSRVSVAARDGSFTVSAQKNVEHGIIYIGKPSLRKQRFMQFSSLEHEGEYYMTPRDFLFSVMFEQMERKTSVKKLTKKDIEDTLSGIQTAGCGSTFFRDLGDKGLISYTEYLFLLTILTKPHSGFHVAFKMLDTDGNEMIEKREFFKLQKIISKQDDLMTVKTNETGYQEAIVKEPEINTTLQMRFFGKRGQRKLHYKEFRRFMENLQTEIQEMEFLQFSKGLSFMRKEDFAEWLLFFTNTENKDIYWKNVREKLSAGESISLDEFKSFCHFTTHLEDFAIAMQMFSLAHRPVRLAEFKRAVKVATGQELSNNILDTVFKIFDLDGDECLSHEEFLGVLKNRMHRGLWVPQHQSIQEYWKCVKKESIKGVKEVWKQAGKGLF
Sequence of UniProt Q16659 (Q16659 whole entry, looked up): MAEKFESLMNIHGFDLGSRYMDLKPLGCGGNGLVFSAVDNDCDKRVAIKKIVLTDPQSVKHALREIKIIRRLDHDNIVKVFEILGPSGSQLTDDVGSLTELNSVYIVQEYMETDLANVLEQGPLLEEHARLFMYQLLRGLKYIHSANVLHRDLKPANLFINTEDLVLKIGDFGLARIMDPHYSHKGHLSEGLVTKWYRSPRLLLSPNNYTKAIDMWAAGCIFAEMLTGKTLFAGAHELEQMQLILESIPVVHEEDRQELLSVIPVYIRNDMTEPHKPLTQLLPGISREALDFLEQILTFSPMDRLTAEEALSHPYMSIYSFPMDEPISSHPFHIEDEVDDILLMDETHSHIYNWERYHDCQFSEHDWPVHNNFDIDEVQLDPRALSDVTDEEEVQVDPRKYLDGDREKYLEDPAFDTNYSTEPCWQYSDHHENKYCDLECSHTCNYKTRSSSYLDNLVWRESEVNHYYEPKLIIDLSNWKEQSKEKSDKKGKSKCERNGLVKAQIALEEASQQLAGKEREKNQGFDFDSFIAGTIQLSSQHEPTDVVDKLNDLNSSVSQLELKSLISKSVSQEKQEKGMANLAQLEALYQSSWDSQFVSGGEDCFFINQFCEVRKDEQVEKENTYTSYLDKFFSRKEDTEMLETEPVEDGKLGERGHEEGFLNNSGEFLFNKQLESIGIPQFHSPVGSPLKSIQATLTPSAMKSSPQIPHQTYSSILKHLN
Sequence of UniProt Q14693 (Q14693 whole entry, looked up): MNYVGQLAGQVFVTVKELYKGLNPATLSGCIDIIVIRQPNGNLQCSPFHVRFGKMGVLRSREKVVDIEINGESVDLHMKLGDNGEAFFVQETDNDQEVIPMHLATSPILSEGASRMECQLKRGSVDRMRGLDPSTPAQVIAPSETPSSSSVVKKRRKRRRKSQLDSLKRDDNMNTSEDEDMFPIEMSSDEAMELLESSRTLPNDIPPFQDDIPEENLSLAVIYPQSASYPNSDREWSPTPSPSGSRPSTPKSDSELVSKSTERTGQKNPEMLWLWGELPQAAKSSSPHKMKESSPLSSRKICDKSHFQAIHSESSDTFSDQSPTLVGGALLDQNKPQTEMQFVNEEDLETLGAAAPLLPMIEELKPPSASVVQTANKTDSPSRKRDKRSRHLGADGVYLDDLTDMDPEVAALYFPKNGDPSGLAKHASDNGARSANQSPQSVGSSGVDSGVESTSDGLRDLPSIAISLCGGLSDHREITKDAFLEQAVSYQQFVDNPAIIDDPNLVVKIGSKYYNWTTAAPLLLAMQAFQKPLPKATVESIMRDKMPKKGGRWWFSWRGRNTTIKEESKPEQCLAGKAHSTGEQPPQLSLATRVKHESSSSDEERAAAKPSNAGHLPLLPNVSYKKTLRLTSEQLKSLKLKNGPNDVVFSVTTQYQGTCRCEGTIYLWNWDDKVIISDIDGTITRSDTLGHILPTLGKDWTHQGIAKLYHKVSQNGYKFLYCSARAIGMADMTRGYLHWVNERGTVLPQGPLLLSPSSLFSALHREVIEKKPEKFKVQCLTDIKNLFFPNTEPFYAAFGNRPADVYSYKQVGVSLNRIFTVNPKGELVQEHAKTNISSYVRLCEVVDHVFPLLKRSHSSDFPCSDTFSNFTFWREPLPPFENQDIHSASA
Sequence of UniProt O00522 (O00522 whole entry, looked up): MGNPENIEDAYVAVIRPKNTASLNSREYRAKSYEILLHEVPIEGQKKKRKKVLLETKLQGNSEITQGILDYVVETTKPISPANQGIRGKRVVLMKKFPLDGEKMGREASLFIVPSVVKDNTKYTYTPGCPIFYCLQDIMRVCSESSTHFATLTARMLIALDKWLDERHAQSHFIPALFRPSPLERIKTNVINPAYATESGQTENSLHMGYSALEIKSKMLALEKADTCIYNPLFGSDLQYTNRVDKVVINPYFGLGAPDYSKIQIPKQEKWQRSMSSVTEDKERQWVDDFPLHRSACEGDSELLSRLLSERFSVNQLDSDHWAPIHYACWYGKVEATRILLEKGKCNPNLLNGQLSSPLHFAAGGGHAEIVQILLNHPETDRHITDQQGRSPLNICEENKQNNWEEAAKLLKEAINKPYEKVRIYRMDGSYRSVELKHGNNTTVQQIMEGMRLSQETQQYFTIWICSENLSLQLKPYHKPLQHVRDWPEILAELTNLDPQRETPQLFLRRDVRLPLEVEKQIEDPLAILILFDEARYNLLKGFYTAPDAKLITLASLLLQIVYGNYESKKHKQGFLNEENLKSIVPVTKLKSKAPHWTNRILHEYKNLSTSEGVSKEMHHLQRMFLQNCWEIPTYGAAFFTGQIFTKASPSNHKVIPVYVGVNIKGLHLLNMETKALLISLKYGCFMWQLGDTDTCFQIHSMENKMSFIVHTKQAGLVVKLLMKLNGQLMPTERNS
Sequence of UniProt Q8N653 (Q8N653 whole entry, looked up): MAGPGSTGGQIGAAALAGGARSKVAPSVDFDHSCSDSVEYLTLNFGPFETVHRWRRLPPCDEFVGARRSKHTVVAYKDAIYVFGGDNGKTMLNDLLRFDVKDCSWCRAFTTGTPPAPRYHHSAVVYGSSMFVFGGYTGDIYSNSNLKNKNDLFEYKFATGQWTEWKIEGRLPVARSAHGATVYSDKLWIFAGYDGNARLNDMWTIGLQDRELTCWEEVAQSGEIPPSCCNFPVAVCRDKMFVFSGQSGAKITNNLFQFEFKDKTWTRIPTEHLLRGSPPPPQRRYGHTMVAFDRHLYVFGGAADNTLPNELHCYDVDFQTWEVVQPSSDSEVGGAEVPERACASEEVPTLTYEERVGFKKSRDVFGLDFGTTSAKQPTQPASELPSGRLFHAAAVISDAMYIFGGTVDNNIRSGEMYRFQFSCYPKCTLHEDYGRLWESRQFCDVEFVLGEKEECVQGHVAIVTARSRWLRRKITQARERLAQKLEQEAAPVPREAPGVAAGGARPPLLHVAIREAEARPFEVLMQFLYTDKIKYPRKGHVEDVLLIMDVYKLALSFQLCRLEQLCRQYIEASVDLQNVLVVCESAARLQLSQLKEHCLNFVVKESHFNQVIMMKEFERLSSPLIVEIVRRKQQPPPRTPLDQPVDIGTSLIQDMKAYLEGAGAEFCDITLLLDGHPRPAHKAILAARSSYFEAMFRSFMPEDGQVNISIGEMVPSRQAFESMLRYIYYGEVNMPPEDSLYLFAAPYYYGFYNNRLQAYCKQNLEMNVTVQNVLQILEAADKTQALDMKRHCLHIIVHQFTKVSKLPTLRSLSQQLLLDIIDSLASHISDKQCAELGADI
Sequence of UniProt P45984 (P45984 whole entry, looked up): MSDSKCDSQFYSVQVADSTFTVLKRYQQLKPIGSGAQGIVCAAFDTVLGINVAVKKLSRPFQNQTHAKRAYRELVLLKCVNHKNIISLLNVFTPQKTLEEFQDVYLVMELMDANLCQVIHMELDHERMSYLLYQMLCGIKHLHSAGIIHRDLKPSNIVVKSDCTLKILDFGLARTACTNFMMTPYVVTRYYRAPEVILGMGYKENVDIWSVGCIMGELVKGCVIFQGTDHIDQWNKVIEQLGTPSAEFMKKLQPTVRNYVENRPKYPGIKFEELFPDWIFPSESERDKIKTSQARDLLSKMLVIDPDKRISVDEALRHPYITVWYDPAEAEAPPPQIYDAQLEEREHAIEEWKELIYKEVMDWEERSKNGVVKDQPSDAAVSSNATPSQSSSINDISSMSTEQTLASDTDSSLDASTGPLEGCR

On to MED8 isoform 2 (UniProt Q96G25), for which the log2 fold change was 0.019 in assay [1]; 0.037 with vorinostat; -0.012 with silmitasertib; -0.026 in assay [2]; 0 with entospletinib.

In the case of KRIT1 (UniProt O00522), the log2 fold change in assay [1] was -0.125; with vorinostat it was -0.046; in the assay with silmitasertib, -0.013; in assay [2] it was -0.02; with entospletinib, 0.012.

With MPP1 (UniProt Q00013), the log2 fold change in assay [1] was 0.012; with vorinostat, -0.297 (active); in the assay with silmitasertib, 0.02; in assay [2] it was 0.024; with entospletinib it was 0.007.

As to MAP7D3 (UniProt Q8IWC1), the log2 fold change in assay [1] was 0.098; with vorinostat it was 0.037; with silmitasertib it was 0.059; in assay [2], -0.046; with entospletinib it was -0.013.

As to LSM8 (UniProt O95777), the log2 fold change in assay [1] is -0.052; with vorinostat, 0.063; with silmitasertib it was -0.011; in assay [2], 0.009; with entospletinib it was 0.028.

For MED13L (UniProt Q71F56), the log2 fold change was -0.057 in assay [1]; -0.253 (active) with vorinostat; 0.017 with silmitasertib; 0.017 in assay [2]; -0.052 with entospletinib.

With LZTR1 (UniProt Q8N653), the log2 fold change is -0.022 in assay [1]; -0.472 (active) with vorinostat; 0.005 with silmitasertib; 0.013 in assay [2]; 0.055 with entospletinib.

Consider MINDY1 isoform 3 (UniProt Q8N5J2), for which the log2 fold change in assay [1] is -0.097; in the assay with vorinostat, -0.186; in the assay with silmitasertib it was 0.144; in assay [2], 0.166; with entospletinib it was -0.052.

LPIN1 isoform 7 (UniProt Q14693): the log2 fold change in assay [1] is 0.052; in the assay with vorinostat it was -0.489 (active); in the assay with silmitasertib, -0.014; in assay [2] it was 0.004; with entospletinib, -0.193.

With MAPK14 isoform 2 (UniProt Q16539), the log2 fold change is -0.06 in assay [1]; -0.328 with vorinostat; 0.291 with silmitasertib; -0.092 in assay [2]; -0.015 with entospletinib.

Consider LYN (UniProt P07948), for which the log2 fold change is 0.025 in assay [1]; -0.305 in the assay with vorinostat; -0.058 with silmitasertib; -0.108 in assay [2]; 0.149 with entospletinib.

Turning to KIF4B (UniProt Q2VIQ3), the log2 fold change is -0.035 in assay [1]; -0.506 (active) in the assay with vorinostat; 0.027 in the assay with silmitasertib; -0.02 in assay [2]; 0 in the assay with entospletinib.

On to LUZP1 (UniProt Q86V48), for which the log2 fold change was 0.094 in assay [1]; -0.248 (active) in the assay with vorinostat; 0.129 with silmitasertib; 0.022 in assay [2]; -0.03 in the assay with entospletinib.

In the case of MAPK6 (UniProt Q16659), the log2 fold change was -0.04 in assay [1]; -0.033 with vorinostat; 0.033 with silmitasertib; 0.035 in assay [2]; 0.024 in the assay with entospletinib.

With MICU2 (UniProt Q8IYU8), the log2 fold change in assay [1] is 0.012; in the assay with vorinostat it was -0.179; in the assay with silmitasertib, 0.031; in assay [2], -0.009; with entospletinib it was -0.089.

With MAP4 (UniProt E7EVA0), the log2 fold change in assay [1] is -0.044; in the assay with vorinostat, 0.025; in the assay with silmitasertib it was 0.028; in assay [2], 0.079; in the assay with entospletinib, -0.025.

Consider LRIF1 (UniProt Q5T3J3), for which the log2 fold change is 0.079 in assay [1]; 0.082 with vorinostat; -0.11 with silmitasertib; -0.024 in assay [2]; 0.001 with entospletinib.

Turning to MMS19 isoform 8 (UniProt Q96T76), the log2 fold change in assay [1] is 0.057; with vorinostat it was -0.372 (active); with silmitasertib, 0.054; in assay [2], 0.029; with entospletinib it was 0.024.

As for MAPK9 (UniProt P45984), the log2 fold change in assay [1] is -0.008; in the assay with vorinostat, -0.129; with silmitasertib, 0.037; in assay [2], -0.004; with entospletinib, 0.

On to KIF15 (UniProt Q9NS87), for which the log2 fold change in assay [1] was 0.017; with vorinostat it was -0.136; in the assay with silmitasertib, 0.02; in assay [2], 0.004; in the assay with entospletinib, -0.024.

With KMT2A isoform 3 (UniProt Q03164), the log2 fold change in assay [1] was 0.046; with vorinostat, 0.101; with silmitasertib, 0.012; in assay [2] it was 0.066; in the assay with entospletinib, -0.034.

With MED12 isoform 2 (UniProt Q93074), the log2 fold change was 0.003 in assay [1]; -0.466 (active) with vorinostat; -0.044 in the assay with silmitasertib; -0.008 in assay [2]; -0.012 with entospletinib.

LAGE3 (UniProt Q14657): the log2 fold change in assay [1] is 0.045; in the assay with vorinostat, -0.085; in the assay with silmitasertib it was -0.016; in assay [2], -0.041; with entospletinib, -0.043.

For MGST1 (UniProt P10620), the log2 fold change in assay [1] was -0.013; with vorinostat, 0.037; with silmitasertib it was -0.013; in assay [2] it was 0.031; in the assay with entospletinib, -0.01.
